Screening results as filed in PubChem.
Bead autofluor: counter-screen for toxin protease inhibitors: compound fluorescence; compound autofluorescence counterscreen, microsphere flow cytometry; active compounds read high; fluorescence intensity (concentration not given with the values); 3.1% of 360,000 active; AID 624483; in the data active = fluorescence intensity above about 16000; inconclusive = no clear call, values can overlap the other calls
BoNT-A LC inh2: blocks Botulinum neurotoxin A light chain protease | inhibition, % at 10 µM | multiplex microsphere protease substrate cleavage, flow cytometry | 0.17% of 360,000 active; note: plate controls were buffer without enzyme for full effect and enzyme alone for no effect
Anthrax LF inh2: anthrax lethal factor protease inhibition. P15917. multiplex microsphere protease cleavage assay, LF. inhibition, % at 10 µM. 0.12% of 360,000 active; note: plate controls were buffer without enzyme for full effect and enzyme alone for no effect
MazF activator: activators of E. coli MazEF toxin-antitoxin RNase; AID 504720; FAM/BHQ RNA-DNA oligo cleavage fluorescence, 5 h; activation, % at 20 µM; 0.32% of 350,000 active; in the data active = activation above about 50%
BoNT F protease: blocks Botulinum neurotoxin F light chain protease; Multiplex microsphere protease cleavage assay, flow cytometry; inhibition, % at 10 µM; 0.22% of 360,000 active; in the data active = inhibition above about 35%, passing the limit was not always enough; inconclusive = no clear call, values can overlap the other calls; note: plate controls were buffer without enzyme for full effect and enzyme alone for no effect
The depositor's hits bear a star; ? = inconclusive; · = no result shown. An excerpt weighted towards active compounds, which were near 3.6% of everything screened. Cut-off read from the data, not from the text of the source, unless noted: active = inhibition above about 30%; inconclusive = no clear call, values can overlap the other calls; inactive = below that.

SMILES	Bead autofluor	BoNT-A LC inh2	Anthrax LF inh2	MazF activator	BoNT F protease
O=C(CSc1nccc(-c2cccs2)n1)Nc1ccccc1	·	·	·	-2.9	·
CC(C)(C)c1ccc(S(=O)(=O)N2CC(C(=O)O)Oc3ccc(Cl)cc32)cc1 (stereo not given)	4207	0.2	-5.3	6.2	2.7
Cc1ccc(-c2c3c([nH]c(=S)c2C#N)CCCC3)o1	24820*	?	-0.1	88.3*	-9.2
Cn1c(-c2ccc3c(c2)OCO3)cnc1NCc1cccc(Cl)c1	9450	0.6	-0.1	-2.1	8.6
COc1ccccc1NC(=O)c1cccnc1	3025	-0.4	-4.7	7.8	-14.4
O=C(C1CC1)N(Cc1ccco1)c1nc(-c2ccccc2)cs1	23051*	-2.1	-0.8	4.6	-5.5
CC(C)(C)CC(C)(C)Nc1c(-c2ccc(O)cc2)nc2cnccn12	16574*	-1.5	-2.2	2.0	-0.7
C/C(CC(O)c1ccc2ccccc2n1)=N/O (stereo not given)	20613*	0.6	-1.1	-9.2	-0.3
Cc1ccc(S(=O)(=O)N2CCC(C(=O)N[C@H](C(=O)NCC3CCCO3)C(C)C)CC2)cc1 (stereo not given in full)	20985*	-0.7	-1.9	6.2	-1.0
O=C(O)c1ncc(-c2ccccc2)cn1	17752*	-4.5	-4.8	-2.8	-8.6
CCCCC(=O)Nc1cccc(NC(=O)c2ccc(Br)cc2)c1	24448*	-1.6	-0.3	1.5	-3.9
O=C(NCc1cccnc1)c1cc(C2CCCCN2C(=O)OCc2ccccc2)on1 (stereo not given)	3537	0.2	-8.2	·	-1.1
C=CCOc1ccc(C2NC(=O)c3ccccc3O2)cc1OC (stereo not given)	2823	-0.1	-2.3	-13.6	2.4
O=S(=O)(Nc1ccc2c(c1)nc1n2CCOC1)c1ccccc1	19895*	6.1	1.5	-8.2	11.5
N#Cc1c(-c2ccncc2)c2c([nH]c1=S)CCCC2	2746	0.5	-0.5	-4.2	1.2
Cc1cc(O)c(C(=O)/C=C/c2ccc(Cl)cc2)c(=O)o1	3737	-0.8	6.5	-3.7	?
CCCCNC(=O)CCC(=O)Nc1ncc(-c2ccc(C)cc2)n1C	20268*	?	0.5	-2.6	-0.8
O=C(Nc1ccc(F)cc1F)c1cc(Cl)sc1Cl	4206	-1.4	1.4	10.5	-9.2
Cc1ccc(C2=NN(S(=O)(=O)c3ccccc3)C(c3ccco3)C2)cc1 (stereo not given)	7991	-1.5	4.0	-0.6	2.7
O=C(NCc1cccc(C(F)(F)F)c1)C1CCCN(c2ncccn2)C1 (stereo not given)	22625*	?	-5.2	-1.2	-0.1
CC[C@@H]1CC2=C(C(=O)OC(C)(C)O2)[C@@H](c2ccc(Cl)cc2)O1	4306	-0.3	0.8	·	0.4
CCN(CC)C(=O)C1CCN(c2ncnc3c2cnn3-c2ccc(C)cc2C)CC1	3693	-0.2	0.0	-5.9	7.1
O=C(O)c1ccc(-c2ccc(/C=c3/sc4nc5ccccc5n4c3=O)o2)cc1Cl	7041	31.7*	132.9*	-89.8	?
O=C(NCCCN1CCCC1=O)c1cc(COc2ccc(F)cc2F)on1	6100	-1.6	-2.6	3.5	-6.6
O=C(NC1CCCCC1)c1ccc(Br)o1	4503	1.1	-2.5	1.9	10.6
SMILES	Bead autofluor	BoNT-A LC inh2	Anthrax LF inh2	MazF activator	BoNT F protease
Cc1cccc(-c2nnc3n2N=C(c2ccccc2)CS3)c1	20710*	?	0.5	-1.4	-1.8
CCCc1cc(=O)[nH]c(SCC(=O)N(C)C2CCCCC2)n1	2974	-0.1	-9.9	-0.6	-7.7
COc1cc(C#N)ccc1OCC(=O)N1CCc2ccccc2C1	2877	-1.5	15.6	13.1	-0.1
Cc1cccc2c1OCC/C2=N\NC(=O)COc1ccccc1Cl	22273*	0.6	1.4	11.7	0.4
CCN1CCN(C(CNS(=O)(=O)c2ccc(Cl)cc2)c2ccccc2)CC1 (stereo not given)	4667	-2.1	0.6	5.4	7.5
Cc1ccc(CNC(=O)c2ccc(C#CC(C)(C)O)s2)cc1	22677*	?	-1.5	-2.4	-6.0
Cc1ccc(CNC(=O)CCn2nc(-c3ccc(Cl)cc3)ccc2=O)cc1	18881*	1.8	-2.5	-2.3	0.2
Cc1cc(Nc2ccc(C(=O)O)cc2)nc(N)n1	·	·	·	4.3	·
Cc1cccc(NC(=O)CSc2nnc(-c3ccccc3C)o2)c1	18972*	2.2	-4.4	18.5	1.3
CCOC(=O)C1(C)CCCN1C(=O)c1csnn1 (stereo not given)	3418	0.2	-3.9	·	4.2
CSCC[C@H](NC(=O)Cc1c(C)c2c(cc(C)c3c(C)coc32)oc1=O)C(=O)O	3794	-1.3	20.9	5.9	-12.4
Cc1ccc(-c2cc(C(=O)OCC(=O)NC3CC3)c3ccccc3n2)cc1	5035	3.9	-1.3	0.4	4.7
COCCNC(=O)CN(Cc1ccc(Cl)cc1)S(C)(=O)=O	20349*	1.1	-0.5	-6.1	0.5
NC(=O)CSc1nnc(-c2cc(-c3cccs3)nc3ccccc23)o1	2478	-0.3	-0.4	58.8*	1.3
Cn1c(=O)c2c(-c3ccccc3)n(-c3cc(Cl)c([N+](=O)[O-])cc3O)cc2n(C)c1=O	21612*	-18.1	-20.4	·	-127.1
CC1CCCN(S(=O)(=O)c2ccc(NC(=O)C3CC(=O)N(c4ccccc4)C3)cc2)C1 (stereo not given)	4531	-0.7	1.8	5.2	-12.5
Cc1ccc(OCC(=O)Nc2ccc3c(c2)C(=O)N(CCC(=O)O)C3=O)cc1	6271	-0.9	-0.8	7.8	2.0
COc1ccc(-c2nnc(SCC(=O)N3CCCCC3)o2)cc1OC	6606	1.3	1.6	4.1	-14.3
Cc1ccc(-c2[nH]ncc2C(=O)c2ccccc2C)c(O)c1	3804	-1.3	11.0	0.4	35.7*
COc1cccc(CCC(=O)N(C)C2CCCN(Cc3ccccc3F)C2)c1 (stereo not given)	3255	2.8	-11.2	-4.9	36.0*
O=C(O)c1cc(-c2ccccc2)nc(-c2ccccc2)c1	3746	-0.1	-2.3	-3.8	-8.1
O=C(O)c1ccc(C(=O)O)c(C(=O)c2ccccc2)c1	17146*	-3.0	1.3	5.2	-4.6
Nc1nc2nc(-c3ccc(Cl)cc3)cc(C(F)(F)F)n2n1	11283	2.8	-0.7	3.0	-2.6
Cc1cc(NC(=O)CN2CCN(c3ccccc3O)CC2)no1	17083*	-2.1	-3.0	-4.5	-4.8
CC(=O)N1N=C2c3ccccc3CCC2C1c1ccc(F)cc1 (stereo not given)	5476	-0.3	-0.4	4.7	-4.3
c1ccc(CNc2ncn[nH]2)cc1	2912	0.1	3.8	4.5	4.0
O=C(NCCCN1CCCC1=O)c1cccc(C(F)(F)F)c1	20148*	?	2.8	8.4	2.5
Cc1nn(C)c(C)c1S(=O)(=O)N1CCC(C(=O)NC2CCCc3ccccc32)CC1 (stereo not given)	6357	-0.6	6.2	-3.0	-5.3
Cc1cc(N2C(=O)C(O)=C(C(=O)c3cccs3)C2c2ccccc2)no1 (stereo not given)	17508*	-3.4	-2.1	4.3	-6.8
